Experimental data published in PubChem BioAssay (NCI).
This is part of a sample that, as a whole, favours compounds with a hit. Of some 79,000 tested, about 15% had one in any assay. Unmarked numbers belong to inactive results. Active and inactive are the calls of the source. Rule as the data show it: active = growth inhibition above about 70%; inactive = the rest.

Key:
[1] = NCI Yeast Anticancer Drug Screen. Data for the rad52 strain (AID 147);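 also: 0% = growth of vehicle-treated control cultures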; conditions: S. cerevisiae rad52 mutant growth inhibition, hits give high values
Summary of the method: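 Measured: yeast growth inhibition. System: strain with a defined DNA damage repair alteration. Reference: vehicle-treated control cultures.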

[2] = NCI Yeast Anticancer Drug Screen. Data for the wt1 strain (AID 149);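 also: 0% = growth of vehicle-treated wt1 cultures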; conditions: S. cerevisiae wt1 strain (SPY 50644) growth inhibition, hits give high values
Summary of the method: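 Each compound is tested on wt1 yeast and the loss of growth versus vehicle gives the inhibition value.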

[3] = NCI Yeast Anticancer Drug Screen. Data for the rad50EPP+ strain (AID 151);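 also: 0% = growth of vehicle-treated control cultures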; conditions: S. cerevisiae rad50 mutant strain, hits give high values
Summary of the method: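 One strain with a rad50 alteration (rad50EPP+) was compound-treated, its growth then compared to that of vehicle controls.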

[4] = NCI Yeast Anticancer Drug Screen. Data for the rad50 strain (AID 155);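 also: 0% = growth of vehicle-only cultures of the same strain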; conditions: S. cerevisiae rad50 strain growth inhibition, hits give high values
Summary of the method: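 Vehicle-treated cultures provide the reference for the growth inhibition reported for compound-exposed, repair-deficient yeast.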

[5] = NCI Yeast Anticancer Drug Screen. Data for the mec2-1 strain (AID 157); conditions: S. cerevisiae mec2-1 strain, hits give high values
Summary of the method: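 Test agents were screened against the mec2-1 yeast strain, with defined DNA repair or cell cycle alteration. Growth was scored as inhibition against vehicle-only controls.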

[6] = NCI Yeast Anticancer Drug Screen. Data for the rad14 strain (AID 159);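 also: 0% = growth of vehicle-treated control cultures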; conditions: S. cerevisiae rad14 strain growth inhibition, hits give high values
Summary of the method: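 Inhibition of growth is reported for a repair-deficient yeast mutant following compound treatment, calculated relative to cultures that received vehicle.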

[7] = NCI Yeast Anticancer Drug Screen. Data for the sgs1 mgt1 strain (AID 161);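 also: 0% = growth of cultures given vehicle only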; conditions: S. cerevisiae sgs1 mgt1 strain, hits give high values
Summary of the method: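 Read-out: growth inhibition vs vehicle controls. Cells: mutant yeast strain deficient in DNA damage repair.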

[8] = NCI Yeast Anticancer Drug Screen. Data for the CLN2oe strain (AID 163);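 also: 0% = growth of vehicle-only control cultures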; conditions: S. cerevisiae CLN2oe strain, hits give high values
Summary of the method: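 Here, growth inhibition in a cell-cycle-altered yeast strain after compound exposure was quantified against vehicle control growth.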

[9] = NCI Yeast Anticancer Drug Screen. Data for the cln2 rad14 strain (AID 165);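 also: 0% = growth equal to vehicle treated cultures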; conditions: S. cerevisiae cln2 rad14 strain, hits give high values
Summary of the method: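 Growth of compound-exposed yeast (cln2 rad14 genotype) measured and expressed as inhibition relative to vehicle.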

[10] = NCI Yeast Anticancer Drug Screen. Data for the bub3 strain (AID 167); conditions: S. cerevisiae bub3 mutant strain, hits give high values
Summary of the method: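 Mutant yeast screening strain plus compound; vehicle-treated cultures serve as the 0% inhibition reference.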

[11] = NCI Yeast Anticancer Drug Screen. Data for the wt2 strain (AID 169); conditions: S. cerevisiae wt2 strain growth inhibition, hits give high values
Summary of the method: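 Genetically defined yeast strains from a DNA-repair/cell-cycle panel were used. Compound-exposed yeast growth was measured, and the inhibition was calculated relative to vehicle treatment.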

[12] = NCI Yeast Anticancer Drug Screen. Data for the mlh1 strain (AID 171);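 also: 0% = growth of vehicle-treated control cultures of the same strain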; conditions: S. cerevisiae mlh1 strain growth inhibition, hits give high values
Summary of the method: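 Here the genetically defined yeast mutant is grown with each compound, and the extent to which its growth falls below that of vehicle-exposed cells is reported.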

[13] = NCI Yeast Anticancer Drug Screen. Data for the sgs1 strain (AID 173);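 also: 0% = growth of vehicle-only control cultures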; conditions: S. cerevisiae sgs1 mutant, hits give high values
Summary of the method: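 Relative growth inhibition, referenced to vehicle, was determined in a yeast strain with a defined alteration affecting DNA damage repair or cell cycle control after compound exposure.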

[14] = NCI Yeast Anticancer Drug Screen. Data for the mlh1 rad18 strain (AID 175); conditions: S. cerevisiae mlh1 rad18 strain growth inhibition, hits give high values
Summary of the method: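 In this whole-cell yeast screen, a strain with altered DNA damage repair is challenged with compound, and its growth is measured against matched vehicle-treated controls.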

[15] = NCI Yeast Anticancer Drug Screen. Data for the rad18 strain (AID 177); conditions: S. cerevisiae rad18 mutant growth inhibition, hits give high values
Summary of the method: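 Screen uses a yeast strain with a defined lesion in DNA damage repair; compound effect is read as loss of growth compared to untreated vehicle cultures.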

[16] = at 5.0 µM (retest, dose inferred, filed as 0.5)
[17] = at 50.0 µM (retest, dose inferred, filed as 5.0)

Q: Which growth inhibition ([1]; at 1.2 µM) does the source give for `CCOC(=O)C1=C(C)NC(C)=C(C(=O)OCC)C1c1ccc(C)cc1` here?
A: Its growth inhibition is 27%.

Q: And the growth inhibition ([1]; at 3.7 µM)?
A: The growth inhibition was 43%.

Q: And the growth inhibition ([1]; at 11.0 µM)?
A: The growth inhibition was 64%.

Q: What about the growth inhibition ([1]; at 33.0 µM) of the same compound?
A: Its growth inhibition is 97% (active).

Q: And the growth inhibition ([1]; at 100.0 µM)?
A: Its growth inhibition is 95% (active).

Q: What about the growth inhibition ([2]; at 1.2 µM) of the same compound?
A: Its growth inhibition is 28%.

Q: What about the growth inhibition ([2]; at 3.7 µM) of the same compound?
A: The growth inhibition was 19%.

Q: What about the growth inhibition ([2]; at 11.0 µM) of the same compound?
A: The growth inhibition was 57%.

Q: And the growth inhibition ([2]; at 33.0 µM)?
A: Its growth inhibition is 97% (active).

Q: What about the growth inhibition ([2]; at 100.0 µM) of the same compound?
A: Its growth inhibition is 96% (active).

Q: What about the growth inhibition ([3]; at 1.2 µM) of the same compound?
A: The growth inhibition was -21%.

Q: What about the growth inhibition ([3]; at 3.7 µM) of the same compound?
A: The growth inhibition was -27%.

Q: What about the growth inhibition ([3]; at 11.0 µM) of the same compound?
A: The growth inhibition was -25%.

Q: What about the growth inhibition ([3]; at 33.0 µM) of the same compound?
A: Its growth inhibition is -13%.

Q: And the growth inhibition ([3]; at 100.0 µM)?
A: The growth inhibition was 27%.

Q: And the growth inhibition ([4]; at 1.2 µM)?
A: Its growth inhibition is 30%.

Q: What about the growth inhibition ([4]; at 3.7 µM) of the same compound?
A: The growth inhibition was 31%.

Q: And the growth inhibition [4, 16]?
A: Its growth inhibition is -24%.

Q: And the growth inhibition ([4]; at 11.0 µM)?
A: Its growth inhibition is 59%.

Q: And the growth inhibition ([4]; at 33.0 µM)?
A: The growth inhibition was 96% (active).

Q: And the growth inhibition [4, 17]?
A: Its growth inhibition is 21%.

Q: What about the growth inhibition ([4]; at 50.0 µM) of the same compound?
A: The growth inhibition was 88.7% (active).

Q: And the growth inhibition ([4]; at 100.0 µM)?
A: Its growth inhibition is 96% (active).

Q: What about the growth inhibition ([5]; at 1.2 µM) of the same compound?
A: Its growth inhibition is 27%.

Q: And the growth inhibition ([5]; at 3.7 µM)?
A: The growth inhibition was -6%.

Q: And the growth inhibition [5, 16]?
A: The growth inhibition was -24%.

Q: And the growth inhibition ([5]; at 11.0 µM)?
A: The growth inhibition was 39%.

Q: What about the growth inhibition ([5]; at 33.0 µM) of the same compound?
A: The growth inhibition was 97% (active).

Q: What about the growth inhibition [5, 17] of the same compound?
A: The growth inhibition was 7%.

Q: What about the growth inhibition ([5]; at 50.0 µM) of the same compound?
A: The growth inhibition was 91.5% (active).

Q: What about the growth inhibition ([5]; at 100.0 µM) of the same compound?
A: The growth inhibition was 95% (active).

Q: What about the growth inhibition ([6]; at 1.2 µM) of the same compound?
A: The growth inhibition was 17%.

Q: What about the growth inhibition ([6]; at 3.7 µM) of the same compound?
A: The growth inhibition was 14%.

Q: And the growth inhibition ([6]; at 11.0 µM)?
A: Its growth inhibition is 69%.

Q: What about the growth inhibition ([6]; at 33.0 µM) of the same compound?
A: Its growth inhibition is 96% (active).

Q: What about the growth inhibition ([6]; at 100.0 µM) of the same compound?
A: Its growth inhibition is 93% (active).

Q: What about the growth inhibition [7, 16] of the same compound?
A: Its growth inhibition is -20%.

Q: What about the growth inhibition [7, 17] of the same compound?
A: Its growth inhibition is 75% (active).

Q: What about the growth inhibition ([7]; at 50.0 µM) of the same compound?
A: Its growth inhibition is 91.8% (active).

Q: What about the growth inhibition ([8]; at 1.2 µM) of the same compound?
A: The growth inhibition was 26%.

Q: What about the growth inhibition ([8]; at 3.7 µM) of the same compound?
A: The growth inhibition was 13%.

Q: And the growth inhibition ([8]; at 11.0 µM)?
A: Its growth inhibition is 33%.

Q: What about the growth inhibition ([8]; at 33.0 µM) of the same compound?
A: The growth inhibition was 96% (active).

Q: What about the growth inhibition ([8]; at 100.0 µM) of the same compound?
A: The growth inhibition was 95% (active).

Q: And the growth inhibition [9, 16]?
A: Its growth inhibition is -31%.

Q: And the growth inhibition [9, 17]?
A: Its growth inhibition is 29%.

Q: What about the growth inhibition ([9]; at 50.0 µM) of the same compound?
A: The growth inhibition was 90% (active).

Q: What about the growth inhibition ([10]; at 1.2 µM) of the same compound?
A: The growth inhibition was 61%.

Q: And the growth inhibition ([10]; at 3.7 µM)?
A: Its growth inhibition is 78% (active).

Q: And the growth inhibition [10, 16]?
A: The growth inhibition was -13%.

Q: And the growth inhibition ([10]; at 11.0 µM)?
A: The growth inhibition was 91% (active).

Q: What about the growth inhibition ([10]; at 33.0 µM) of the same compound?
A: Its growth inhibition is 97% (active).

Q: And the growth inhibition [10, 17]?
A: The growth inhibition was 90% (active).

Q: What about the growth inhibition ([10]; at 50.0 µM) of the same compound?
A: Its growth inhibition is 91.3% (active).

Q: What about the growth inhibition ([10]; at 100.0 µM) of the same compound?
A: The growth inhibition was 95% (active).

Q: What about the growth inhibition ([11]; at 1.2 µM) of the same compound?
A: Its growth inhibition is 5%.

Q: And the growth inhibition ([11]; at 3.7 µM)?
A: The growth inhibition was 7%.

Q: And the growth inhibition ([11]; at 11.0 µM)?
A: The growth inhibition was 53%.

Q: And the growth inhibition ([11]; at 33.0 µM)?
A: The growth inhibition was 96% (active).

Q: And the growth inhibition ([11]; at 100.0 µM)?
A: The growth inhibition was 96% (active).

Q: What about the growth inhibition ([12]; at 1.2 µM) of the same compound?
A: The growth inhibition was 8%.

Q: And the growth inhibition ([12]; at 3.7 µM)?
A: The growth inhibition was 9%.

Q: What about the growth inhibition ([12]; at 11.0 µM) of the same compound?
A: The growth inhibition was 55%.

Q: And the growth inhibition ([12]; at 33.0 µM)?
A: The growth inhibition was 96% (active).

Q: And the growth inhibition ([12]; at 100.0 µM)?
A: Its growth inhibition is 95% (active).

Q: And the growth inhibition ([13]; at 1.2 µM)?
A: Its growth inhibition is 15%.

Q: And the growth inhibition ([13]; at 3.7 µM)?
A: The growth inhibition was 21%.

Q: What about the growth inhibition ([13]; at 11.0 µM) of the same compound?
A: The growth inhibition was 66%.

Q: What about the growth inhibition ([13]; at 33.0 µM) of the same compound?
A: The growth inhibition was 98% (active).

Q: And the growth inhibition ([13]; at 100.0 µM)?
A: The growth inhibition was 96% (active).

Q: And the growth inhibition [14, 16]?
A: The growth inhibition was -37%.

Q: What about the growth inhibition [14, 17] of the same compound?
A: The growth inhibition was 79% (active).

Q: What about the growth inhibition ([14]; at 50.0 µM) of the same compound?
A: Its growth inhibition is 90.2% (active).

Q: And the growth inhibition ([15]; at 1.2 µM)?
A: The growth inhibition was -2%.

Q: What about the growth inhibition ([15]; at 3.7 µM) of the same compound?
A: The growth inhibition was -2%.

Q: And the growth inhibition ([15]; at 11.0 µM)?
A: Its growth inhibition is 20%.

Q: What about the growth inhibition ([15]; at 33.0 µM) of the same compound?
A: Its growth inhibition is 96% (active).

Q: And the growth inhibition ([15]; at 100.0 µM)?
A: Its growth inhibition is 96% (active).
